Source: PubChem BioAssay (Tox21)
Results filed as inconclusive are left out. Activity calls are given as the source filed them. Calls follow the shape of the full dose curve.

These compounds were tested against Thyrotropin receptor (Homo sapiens) (UniProt P16473) (assay: qHTS assay to identify small molecule antagonists of the thyroid stimulating hormone receptor (TSHR) signaling pathway (AID 1259385; also: nearly all actives have a fitted effect of over 20% in size)). Conditions: TSHR-HEK293 cAMP HTRF, TSH-stimulated antagonist mode; series mostly up to 92.4 µM; activity change, negative = inhibition: at the top concentration.
Outline: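 TSHR-HEK293 cells were plated and held 18 h at 37C/5% CO2, then given compound plus Ro20-1724 and stimulated with TSH at 1.5 ng/mL final. After 30 min at room temperature, cAMP was detected with cAMP-d2/anti-cAMP-cryptate (1 h) by fluorescence.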
% is scaled to controls: 0 for no effect and ±100 for the full control effect.

Thyrotropin receptor (Homo sapiens), sequence (P16473 whole entry, looked up): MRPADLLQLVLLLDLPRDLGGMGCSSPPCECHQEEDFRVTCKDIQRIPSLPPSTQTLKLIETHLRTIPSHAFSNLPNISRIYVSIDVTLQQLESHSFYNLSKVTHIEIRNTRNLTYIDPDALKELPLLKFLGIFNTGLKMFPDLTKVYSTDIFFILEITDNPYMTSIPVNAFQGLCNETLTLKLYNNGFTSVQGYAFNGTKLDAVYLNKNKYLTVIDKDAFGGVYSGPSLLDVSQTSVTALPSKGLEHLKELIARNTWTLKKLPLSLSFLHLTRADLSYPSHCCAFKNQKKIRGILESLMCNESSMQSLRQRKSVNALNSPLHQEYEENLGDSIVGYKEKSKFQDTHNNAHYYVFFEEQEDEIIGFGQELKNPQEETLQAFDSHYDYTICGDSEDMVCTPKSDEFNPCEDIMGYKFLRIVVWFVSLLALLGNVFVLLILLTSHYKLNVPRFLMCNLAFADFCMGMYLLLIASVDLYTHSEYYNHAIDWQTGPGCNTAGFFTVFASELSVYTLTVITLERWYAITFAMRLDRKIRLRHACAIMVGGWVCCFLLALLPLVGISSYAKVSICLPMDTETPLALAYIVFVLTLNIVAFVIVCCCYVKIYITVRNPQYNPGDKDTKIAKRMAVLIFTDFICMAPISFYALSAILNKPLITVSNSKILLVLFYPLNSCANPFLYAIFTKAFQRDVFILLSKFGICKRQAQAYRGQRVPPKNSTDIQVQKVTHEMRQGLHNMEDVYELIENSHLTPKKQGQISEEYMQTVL

Row | Structure (SMILES) | activity change, negative = inhibition
1 | CC(C)=CC(=O)O | -9.57% (inactive)
2 | O=C(O)c1ccccc1S | -0.154% [at 42.5 µM] (inactive)
3 | C=CCSCC1Nc2cc(Cl)c(S(N)(=O)=O)cc2S(=O)(=O)N1 (configuration not stated) | 0.774% [at 42.5 µM] (inactive)
4 | CCCCc1ccc(N)cc1 | 5.79% (inactive)
5 | CC(C)COC(=O)c1ccccc1O | -6.04% (inactive)
6 | CCCCCCCCCCCCCCC | 2.6% (inactive)
7 | O=[N+]([O-])c1ccc(CCO)cc1 | -2.81% (inactive)
8 | CCN(CC)S(=O)(=O)c1ccc(C(=O)O)cc1 | 1.41% [at 42.5 µM] (inactive)
9 | Nc1ccn(C2CO[C@H](CO)O2)c(=O)n1 (some centres not stated) | 5.36% [at 42.5 µM] (inactive)
10 | COC(C(=O)O)c1ccccc1 (configuration not stated) | -0.0901% (inactive)
11 | CCCCCCC(CCCCCCCCCCC(=O)OCC(COC(C)=O)OC(C)=O)OC(C)=O (configuration not stated) | 0.101% [at 42.5 µM] (inactive)
12 | NCC[C@H](O)C(=O)N[C@@H]1C[C@H](N)[C@@H](O[C@H]2O[C@H](CN)[C@@H](O)[C@H](O)[C@H]2O)[C@H](O)[C@H]1O[C@H]1O[C@H](CO)[C@@H](O)[C@H](N)[C@H]1O | 0.0742% [at 0.349 µM] (inactive)
13 | NC(=O)c1ncn([C@@H]2O[C@H](CO)[C@@H](O)[C@H]2O)c1N | -0.0106% [at 42.5 µM] (inactive)
14 | CCCc1ccccc1O | -0.314% (inactive)
15 | CO | 2% (inactive)
16 | C=CCOCC(O)CS(=O)(=O)O (configuration not stated) | 2.01% (inactive)
17 | Nc1ncnc2c1ncn2Cc1c(F)cccc1Cl | -0.0799% [at 42.5 µM] (inactive)
18 | NC(=O)CCCCC1CCSS1 (configuration not stated) | -1.09% [at 42.5 µM] (inactive)
19 | CC(C)c1ccc2oc3nc(N)c(C(=O)O)cc3c(=O)c2c1 | -0.809% [at 42.5 µM] (inactive)

Row | Structure (SMILES) | activity change, negative = inhibition
20 | Fc1ccccc1-c1ccccc1 | -11.1% (inactive)
21 | CC(C)N1C(=O)c2ccccc2C1=O | -3.8% (inactive)
22 | O=S(=O)(O)c1ccccc1O | -0.326% (inactive)
23 | COC(=O)CCCCCCCCC(=O)OC | -0.363% (inactive)
24 | c1ccc(CCCc2ccccn2)cc1 | -7.37% (inactive)
25 | O=C(O)c1ccc[n+]([O-])c1 | 0.0636% [at 42.5 µM] (inactive)
26 | NS(=O)(=O)c1cc2c(cc1Cl)NC(CSCc1ccccc1)=NS2(=O)=O | 1.51% [at 42.5 µM] (inactive)
27 | c1ccc2cnncc2c1 | -5.81% (inactive)
28 | CC1=CC(=O)CCC1 | -0.605% (inactive)
29 | CN(C)N=Nc1ccccc1 | -0.196% (inactive)
30 | NC(=S)Nc1cccc2ccccc12 | 2.83% [at 8.39 µM] (inactive)
31 | CC(C)c1cccc(O)c1 | 4.01% (inactive)
32 | NC(N)=NS(=O)(=O)c1ccc(N)cc1 | 0.36% [at 42.5 µM] (inactive)
33 | CCCCCCCCN(C)CCCCCCCC | -0.568% (inactive)
34 | CC1(C)SC(C)(C)SC(C)(C)S1 | -0.414% (inactive)
35 | NCCN1CCNC1=O | -0.977% (inactive)
36 | CCCCCCCCCCC1CO1 (configuration not stated) | 0.0554% (inactive)
37 | C=CCOc1nc(OCC=C)nc(OCC=C)n1 | -0.11% (inactive)
